The source of these data is PubChem BioAssay (Tox21).

Calls of active or inactive are those of the source. Where a call stands in place of a potency, no number is given. Calls come from the whole dose curve; as a rule, active = well fitted activation curve with a large enough effect in the repeat runs; inconclusive = weak or mixed curves; inactive = flat fitted curve, though single readings scatter.

Sequence of KiSS-1 receptor (Homo sapiens) (Q969F8 whole entry, looked up): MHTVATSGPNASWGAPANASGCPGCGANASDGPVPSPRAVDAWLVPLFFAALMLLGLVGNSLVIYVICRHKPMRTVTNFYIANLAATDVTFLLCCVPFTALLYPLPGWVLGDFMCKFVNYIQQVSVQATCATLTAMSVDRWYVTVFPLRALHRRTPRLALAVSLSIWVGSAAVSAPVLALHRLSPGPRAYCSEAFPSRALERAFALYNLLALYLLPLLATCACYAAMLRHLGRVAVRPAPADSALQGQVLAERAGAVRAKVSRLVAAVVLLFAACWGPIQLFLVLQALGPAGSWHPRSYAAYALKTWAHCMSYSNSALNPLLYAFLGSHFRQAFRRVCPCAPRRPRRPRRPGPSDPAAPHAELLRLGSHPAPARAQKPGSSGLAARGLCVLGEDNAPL

This assay addresses KiSS-1 receptor (Homo sapiens) (UniProt Q969F8). The experiment in a line: Human kisspeptin (KISS1R) small molecule agonists, calcium flux assay in KISS1R-HEK293 cells (AID 1920064). The note with it: KISS1R-HEK293, calcium flux fluorescence, agonist; series mostly up to 76.8 µM. The source says:
National Center for Advancing Translational Sciences [NCATS]
Division of Preclinical Innovation [DPI]
U.S. Environmental Protection Agency [EPA]
National Institutes of Environmental Health Sciences [NIEHS]
National Toxicology Program [NTP]
U.S. Food and Drug Administration [FDA]
Kisspeptin and its receptor KISS1R play key roles in mammalian reproduction due to their involvement in the onset of puberty and control of the hypothalamic-pituitary-gonadal axis such as regulates GnRH release from the hypothalamus. The kisspeptin/KISS1R system also plays a direct role in peripheral organs (including the ovary, testis, uterus, and placenta) and is implicated in reproductive diseases such as miscarriage and polycystic ovary syndrome (PCOS). Abnormal KISS1R activity is associated with abnormal puberty, infertility, endometriosis, and hormone-dependent tumors. The KISS1 receptor (KISS1R, also called GPR54), a G-protein-coupled receptor (GPCR), acts (through phospholipase C) to increase intracellular inositol trisphosphate and then release intracellular calcium stores. Cell-based KISS1R-HEK293 assay is using HEK293 cells that have been genetically engineered to express the human KISS1R, which activity can be measured by calcium signaling. A compound/drug can activate (agonist) KISS1R that can be monitored by levels of intracellular calcium.
KISS1R-HEK293 cells developed by Codex Corp contain human KISS1R gene, which was stably integrated into HEK 293 cells. The compound activation can be detected by fluorescence intensity via calcium flux assay. This cell line has been used to screen the Tox21 10K compound library to identify agonists of KISS1R.
KISS1R-Hek293 cells were dispensed at 1500 cells/4uL/well in 1536-well black wall/clear bottom plates using a multidrop dispenser. After the assay plates were incubated at a 37 C/5% CO2 incubator for 18 hours, 4 microL of Calcium Dye Solution was added to each well. The plates were incubated at 37 C for 1 hour. And then 23 nL of compounds dissolved in DMSO, positive controls, or DMSO only was transferred to the assay plate by a pin tool station. The fluorescence intensity in the plates was measured using FDSS 7000EX kinetic plate reader with a filter set of Ex/Em=480/540 for 3 min at 1 sec intervals. Each test compound was measured at 15 concentrations and in triplicates.
For orientation: A change in cytosolic calcium serves as a functional read-out for many receptors and channels.
Consider `CCCCCCCCS(=O)(=O)Cl`, for which the Potency result was “inactive”.
`CC(=O)N[C@H]1[C@H]([C@H](O)[C@H](O)CO)OC(C(=O)O)=C[C@@H]1N=C(N)N`: the Potency result was “inactive”.
With `O=S1(=O)OC(c2ccc(O)cc2)(c2ccc(O)cc2)c2ccccc21` the entry was “inactive”; with `CCOC(=O)CC(C(C)=O)C(C)=O`, “inactive”; with `Nc1nc(N)c2nc(-c3ccccc3)c(N)nc2n1`, “inactive”.
Consider `Cc1ccccc1C(=O)N1CC/C(=N\OS(=O)(=O)O)c2ccc(Cl)cc21`, for which the Potency result is “inactive”.
Consider `CC1=CC(C)C(C=O)CC1` (stereo not given), for which the Potency entry is “inactive”.
Under `CCCCOCCOCCOCCO` stands “inactive”.
For the molecule `CN(C)c1ccc(Cc2ccc(N(C)C)cc2)cc1`, the Potency result was “inactive”.
Turning to `Cc1ccc(S(=O)(=O)NC2CCCCC2)cc1`, the Potency entry is “inactive”.
With `Cc1nc(C)c(C)nc1C` the entry was “inactive”; with `C=CC(C)(CCC=C(C)C)OC=O` (stereo not given), “inactive”; with `CC1=CCC(C(C)(C)O)CC1` (stereo not given), “inactive”.
Take `CCO[Si](OCC)(OCC)c1ccccc1`: the Potency entry is “inactive”.
For `Oc1ccc2cc(SSc3ccc4cc(O)ccc4c3)ccc2c1`, the Potency entry is “inactive”.
For the molecule `FC(F)(F)/C(=N\OCC1OCCO1)c1ccc(Cl)cc1`, the Potency result is “inactive”.
In the case of `CC1(C)[C@H]2CC[C@](C)(C2)[C@H]1O`, the Potency entry is “inactive”.
With `CC(C)=CCC/C(C)=C/C(=O)O` the entry was “inactive”; with `CCOC(=O)N1CCC(=C2c3ccc(Cl)cc3CCc3cccnc32)CC1`, “inactive”.
With `O=c1[nH]cnc2[nH]ncc12` the entry was “inactive”; with `CCCCCCN`, “inactive”.
Take `Cc1ccc(O)c([N+](=O)[O-])c1`: the Potency result was “inactive”.
As for `CCCCCCCCCCCCCCO`, the Potency entry was “inactive”.
`C#CC(C)(O)CC(C)C` (stereo not given): the Potency entry is “inactive”.
With `COc1ccc(-c2coc3cc(O)cc(O)c3c2=O)cc1` the entry was “inactive”.
`O=S(=O)(O)c1ccccc1O`: the Potency result was “inactive”.
In the case of `COc1cccc(OC)c1C(=O)N[C@@H]1C(=O)N2[C@@H]1SC(C)(C)[C@@H]2C(=O)O`, the Potency entry is “inactive”.
Turning to `CCC(C)(Oc1ccc(C2(c3ccc(OC(C)(CC)C(=O)O)cc3)CCCCC2)cc1)C(=O)O` (stereo not given), the Potency result was “inactive”.
For `Cc1ccc2oc(=O)ccc2c1`, the Potency result was “inactive”.
Under `C1CCC(SSC2CCCCC2)CC1` stands “inactive”.
`O=Cc1ccccc1C=O`: the Potency entry is “inactive”.
Consider `OC[C@H]1O[C@@H]2O[C@H]3[C@H](O)[C@@H](O)[C@@H](O[C@H]4[C@H](O)[C@@H](O)[C@@H](O[C@H]5[C@H](O)[C@@H](O)[C@@H](O[C@H]6[C@H](O)[C@@H](O)[C@@H](O[C@H]7[C@H](O)[C@@H](O)[C@@H](O[C@H]1[C@H](O)[C@H]2O)O[C@@H]7CO)O[C@@H]6CO)O[C@@H]5CO)O[C@@H]4CO)O[C@@H]3CO`, for which the Potency entry was “inactive”.
As to `Cc1ccccc1S(=O)(=O)O`, the Potency result is “inactive”.
For the molecule `Cn1cc(S(C)=O)c(=O)c2ccc(F)cc21` (stereo not given), the Potency entry was “inactive”.
For the molecule `CC(COCC(C)OC(=O)c1ccccc1)OC(=O)c1ccccc1` (stereo not given), the Potency entry was “inactive”.
Take `Cc1cc(N)no1`: the Potency result was “inactive”.
Turning to `O=C(O)c1cccc(C[C@@H]2COc3ccc(OCc4nc5cc(F)ccc5s4)cc3[C@@H]2O)c1`, the Potency entry is “inactive”.
With `O=C(c1ccc(OCCN2CCCCC2)cc1)c1c(-c2ccc(O)cc2)sc2cc(O)ccc12`, the Potency result is “inactive”.
For the molecule `O=C1C=CC(=O)O1`, the Potency entry is “inactive”.
Consider `CCC(=O)OC(C)c1ccccc1` (stereo not given), for which the Potency result was “inactive”.
